Measurements reported in PMC9838217, “Structure of SALL4 zinc finger domain reveals link between AT-rich DNA binding and Okihiro syndrome”.
Changes are numbered by the printed parent chain.

Assays:
Assay in all cases: HT-SELEX; high values mean tight binding
Details in all cases: protein: recombinant; vector His6-GST; dsDNA, one strand shown
SALL4 ZFC4 WT (HT-SELEX) = molecular target: T1, SALL4 ZFC4 WT (HT-SELEX) (Mus musculus, UniProt Q8BX22 870-940)
T1 sequence: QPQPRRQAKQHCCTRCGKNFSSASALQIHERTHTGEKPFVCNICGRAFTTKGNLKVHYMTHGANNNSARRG
Outline: (§1)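 For each canonical k-mer, binding signal is the read fraction as fold change versus the initial random library. Data came from up to 6 triplicate cycles in which purified recombinant mouse SALL4 zinc finger cluster 4 (residues 870–940, 1 µg) was incubated 10 min at room temperature with library DNA (1.5 µg first cycle, 200 ng later) in 100 µl of 10 mM Tris–HCl pH 7.5, 50 mM NaCl, poly(dI-dC), DTT, followed by Ni2+ bead capture, PCR amplification, MiSeq sequencing and a 6-mer scan.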

[1] = molecular target: T2, SALL4 ZFC4 R900W (HT-SELEX) (Mus musculus, UniProt Q8BX22 870-940, R900W)
T2 sequence: T1 sequence with R31W
Outline: as §1

[2] = molecular target: T3, SALL4 ZFC4 G921D (HT-SELEX) (Mus musculus, UniProt Q8BX22 870-940, G921D)
T3 sequence: T1 sequence with G52D
Outline: as §1

Sequence	binding signal (SALL4 ZFC4 WT (HT-SELEX)) [fold-change vs cycle 0]	binding signal [1] [fold-change vs cycle 0]	binding signal [2] [fold-change vs cycle 0]
AGTACA	1.29 ± 0.0355	1.43 ± 0.0834	1.35 ± 0.0882
GAACTC	0.875 ± 0.0352	1.03 ± 0.0309	1.04 ± 0.0772
GTAGTA	1.29 ± 0.036	1.41 ± 0.0747	1.33 ± 0.0906
CCTAAC	0.883 ± 0.0279	0.976 ± 0.0147	1 ± 0.0113
CATGGA	0.865 ± 0.0271	0.95 ± 0.0312	0.985 ± 0.0405
GACGAA	0.609 ± 0.00641	0.72 ± 0.0219	0.7905 ± 0.00753
ACTGAT	1.4 ± 0.115	1.51 ± 0.108	1.43 ± 0.137
ATGAAA	2.91 ± 0.152	1.98 ± 0.0876	1.79 ± 0.147
GCAAAC	0.54 ± 0.031	0.598 ± 0.00737	0.718 ± 0.0549
CTTGCA	0.697 ± 0.0262	0.7756 ± 0.00768	0.856 ± 0.0345
CACTTA	1.34 ± 0.0677	1.46 ± 0.0563	1.38 ± 0.0979
AACTGT	1.31 ± 0.0453	1.39 ± 0.0174	1.34 ± 0.0563
GCGTTA	0.54 ± 0.0741	0.582 ± 0.053	0.668 ± 0.0435
CACACA	0.666 ± 0.03	0.777 ± 0.0199	0.826 ± 0.0389
AGTGAA	1.35 ± 0.0774	1.52 ± 0.125	1.39 ± 0.134
CCGTCA	0.358 ± 0.0271	0.431 ± 0.0281	0.531 ± 0.0693
CGCTTA	0.535 ± 0.019	0.58 ± 0.0258	0.684 ± 0.061
AGAGTC	0.786 ± 0.0201	0.925 ± 0.0489	0.995 ± 0.0509

Sequence	binding signal (SALL4 ZFC4 WT (HT-SELEX)) [fold-change vs cycle 0]	binding signal [1] [fold-change vs cycle 0]	binding signal [2] [fold-change vs cycle 0]
TCAGGA	0.887 ± 0.0551	1.02 ± 0.0319	1.03 ± 0.0207
GCAAAA	0.804 ± 0.0195	0.786 ± 0.0174	0.873 ± 0.0736
CATCTA	1.33 ± 0.0229	1.41 ± 0.0368	1.38 ± 0.068
ATGAGC	0.659 ± 0.0207	0.736 ± 0.0172	0.836 ± 0.0347
ACTGTC	0.75 ± 0.0397	0.857 ± 0.0177	0.901 ± 0.0149
AGAAGC	0.652 ± 0.0323	0.745 ± 0.0224	0.845 ± 0.0201
TACGAA	1.17 ± 0.0583	1.27 ± 0.067	1.22 ± 0.0855
AATGTG	1.15 ± 0.0171	1.23 ± 0.0476	1.25 ± 0.0281
AAGTAT	2.21 ± 0.135	2.14 ± 0.158	1.87 ± 0.204
ACATTG	1.17 ± 0.0218	1.29 ± 0.0215	1.28 ± 0.0251
CTGTCC	0.398 ± 0.039	0.493 ± 0.0175	0.587 ± 0.0324
AGTAAG	1.58 ± 0.0246	1.73 ± 0.024	1.53 ± 0.116
CGATAG	0.68 ± 0.0214	0.774 ± 0.0246	0.851 ± 0.0176
AAAACC	0.956 ± 0.0539	1.05 ± 0.0465	1.1 ± 0.0332
GTTAGA	1.3 ± 0.0316	1.47 ± 0.0186	1.41 ± 0.0651
ACGAGT	0.767 ± 0.0224	0.897 ± 0.033	0.922 ± 0.0421
ATATGC	1.17 ± 0.106	1.07 ± 0.0294	1.13 ± 0.0399
CATCCC	0.525 ± 0.0193	0.59 ± 0.0178	0.652 ± 0.049
